Shown are actives, neighbours in structure and some others; about 19% of the full set was active somewhere.
TDP1 cell noCPT – qHTS for Inhibitors of human tyrosyl-DNA phosphodiesterase 1 (TDP1): qHTS in cells in absence of CPT. hit rate 15% among 420,000. DT40 Tdp1-/- hTDP1 cells, no CPT, ATP luminescence, 48 h. Potency, µM (top dose mostly 46.2 µM), without a hit: top-dose activity change, negative = growth inhibition, hits mostly inhibitors. AID 686978, 2013; also: nearly all actives have a fitted effect of over 55% in size
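No-CPT arm: Tdp1-/-;hTDP1 DT40 cells (400/well) plus compounds, incubated ≥48 hr at 37 °C. Readout CellTiter-Glo luminescence.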
TDP1 cell CPT – growth inhibition of DT40 Tdp1-/-;hTDP1 cells with camptothecin (screen for TDP1 inhibitors) | chicken DT40 Tdp1-/-;hTDP1 cells + 20 nM CPT, ATP luminescence, 48 h | AID 686979 | hit rate 12% among 420,000 | Potency, µM (doses to about 46.2 µM), for inactives: at the top dose activity change, negative = growth inhibition, actives largely listed as inhibitors; also: nearly all actives have a fitted effect of over 55% in size
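Cell growth measured by CellTiter-Glo luminescence after a minimum 48 h, 37 C compound exposure with 20 nM CPT in Tdp1-knockout DT40 cells stably expressing hTDP1, seeded 400/well; qHTS titration format.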
TDP1 inh – blocks human tyrosyl-DNA phosphodiesterase 1; Q9NUW8; recombinant TDP1, AlphaScreen DNA substrate cleavage; Potency, µM (top dose mostly 130 µM), for inactives: at the highest dose activity change, negative = inhibition, hits mostly inhibitors; hit rate 0.28% among 350,000; also: nearly all actives have a fitted effect of over 40% in size
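AlphaScreen read-out: signal falls as enzyme removes the 3' tyrosine-FITC from a 5'-biotinylated DNA oligo (15 nM, 5 min, RT). Enzyme was E. coli-made recombinant Tdp1 at 1 nM, exposed to compound for 15 min beforehand; beads 10 ug/ml, 10 min.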
Gal4-VP16 FLuc – Gal4-VP16 reporter inhibition counter-screen; Potency, µM (series often up to 53.6 µM), for inactives: at the highest dose activity, negative = inhibition, most hits filed as inhibitors; hit rate 3.5% among 310,000; Drosophila S2 Gal4-VP16 UAS-luciferase, luminescence, 20 h; AID 2546;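 also: Gal4-VP16 expression switched on by copper sulfate through the metallothionein promoter; nearly all actives have a fitted effect of over 50% in size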
RORg inh – blocks mouse ROR gamma transcriptional activity. P51450. Potency, µM (top dose mostly 53.6 µM), inactives show at the highest dose activity change, negative = inhibition, most hits filed as inhibitors. hit rate 5.4% among 310,000. Drosophila S2 Gal4-RORgamma UAS-luciferase reporter, 20 h. AID 2551; also: nearly all actives have a fitted effect of over 60% in size
Target sequence (P51450 whole entry, looked up, the tested form may be a part): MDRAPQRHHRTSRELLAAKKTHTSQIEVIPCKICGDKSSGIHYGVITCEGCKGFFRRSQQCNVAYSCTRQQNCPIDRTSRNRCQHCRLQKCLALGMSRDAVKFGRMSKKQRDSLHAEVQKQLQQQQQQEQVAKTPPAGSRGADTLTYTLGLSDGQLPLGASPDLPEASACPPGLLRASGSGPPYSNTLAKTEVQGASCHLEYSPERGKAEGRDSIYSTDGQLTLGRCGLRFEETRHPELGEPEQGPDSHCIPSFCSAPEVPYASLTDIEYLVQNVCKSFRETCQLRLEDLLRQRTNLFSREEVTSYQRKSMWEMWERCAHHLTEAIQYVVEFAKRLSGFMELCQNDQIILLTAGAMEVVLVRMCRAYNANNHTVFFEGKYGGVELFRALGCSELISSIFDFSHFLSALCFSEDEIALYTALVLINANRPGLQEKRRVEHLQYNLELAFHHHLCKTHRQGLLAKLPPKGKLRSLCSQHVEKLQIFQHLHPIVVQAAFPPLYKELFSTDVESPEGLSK
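Stably transfected Drosophila Schneider cells are the test system, with ROR gamma fused to Gal4 and luciferase under UAS control; luminescence is read after 20 hr of 700 uM copper sulfate induction at ambient temperature.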
* hit, by the source's call; ! = a repeat was not active. Calls follow the shape of the dose curve; as a rule, active = well fitted curve in the direction sought with a large enough effect; inconclusive = small, poorly fitted or top-dose-only effect, or another doubt; inactive = no such curve, though single readings can be large; an effect the other way counts as inactive or inconclusive. % is scaled to controls: 0 for no effect and ±100 for the full control effect; potency is read from the fitted curve at half-maximal effect.

Results for CC[N+](C)(C)c1ccc(/C=C/c2ccc3ccccc3n2)cc1 ?
TDP1 cell noCPT: inconclusive; TDP1 cell CPT: 0.028µM*

What do the screens show for `COCCN1CCn2c(nc3cc(NC(=O)c4ccc(OC)cc4)ccc32)C1`?
TDP1 cell noCPT: 21µM*; TDP1 cell CPT: 21µM*; TDP1 inh: 4%; Gal4-VP16 FLuc: -2%; RORg inh: -13%

Results for CCOC(=O)C1=C(C(C)=O)C(c2cccnc2)C(C#N)=C(N)O1 (stereo unspecified) ?
TDP1 cell noCPT: 1%; TDP1 cell CPT: -4%; TDP1 inh: 2%; Gal4-VP16 FLuc: 7%; RORg inh: 2%

Results for CN(Cc1ccc(F)cc1)C(=O)C(Cc1ccccc1)NC(=O)c1ccccc1 (stereo unspecified) ?
TDP1 cell noCPT: 18µM*; TDP1 cell CPT: inconclusive

Results for O=C(COc1ccc(Cl)cc1)N(Cc1ccc(F)cc1)C1CCS(=O)(=O)C1 (stereo unspecified) ?
TDP1 cell noCPT: -21%; TDP1 cell CPT: -26%; TDP1 inh: 1%; Gal4-VP16 FLuc: -11%; RORg inh: 5%

Results for COCCCNc1nc2c(c(=O)[nH]c(=O)n2C)n1CCCc1ccccc1 ?
TDP1 cell noCPT: -13%; TDP1 cell CPT: 10%; TDP1 inh: 5%; Gal4-VP16 FLuc: -10%; RORg inh: -1%

Results for N#Cc1cccc(Nc2c3c(nc4ccccc24)CCC3)c1 ?
TDP1 cell noCPT: inconclusive; TDP1 cell CPT: inconclusive; Gal4-VP16 FLuc: 1%; RORg inh: -32%

How did O=C(Nc1ccc(Cl)c(C(F)(F)F)c1)C(=O)N1CCCCC1 do in these assays?
TDP1 cell noCPT: -27%; TDP1 cell CPT: inconclusive; TDP1 inh: 2%; Gal4-VP16 FLuc: 12%; RORg inh: inconclusive

What do the screens show for `CCOC(=O)c1c(NCc2ccc3c(c2)OCO3)c2ccccc2[nH]c1=O`?
TDP1 cell noCPT: inconclusive; TDP1 cell CPT: -24%; TDP1 inh: 2%; Gal4-VP16 FLuc: -3%; RORg inh: -22%

Results for Cc1nn(CC(=O)NCCc2ccc(Cl)cc2)c(C)c1[N+](=O)[O-] ?
TDP1 cell noCPT: -12%; TDP1 cell CPT: 4%; TDP1 inh: 6%; Gal4-VP16 FLuc: 3%; RORg inh: 17%

Results for N/C(=N\S(=O)(=O)c1cc(C(F)(F)F)cc(C(F)(F)F)c1)c1ccc(Cl)cc1 ?
TDP1 cell noCPT: 21µM*; TDP1 cell CPT: 18µM*; TDP1 inh: 3%; Gal4-VP16 FLuc: inconclusive; RORg inh: inconclusive

What do the screens show for `O=C(Nc1ccccc1)c1nn(-c2cccc(C(F)(F)F)c2)ccc1=O`?
TDP1 cell noCPT: inconclusive; TDP1 cell CPT: -29%; TDP1 inh: 3%; Gal4-VP16 FLuc: 3%; RORg inh: inconclusive

What do the screens show for `N=c1n(CCN2CCOCC2)c2ccccc2n1CC(=O)c1cccc([N+](=O)[O-])c1`?
TDP1 cell noCPT: 23µM*; TDP1 cell CPT: 16µM*; Gal4-VP16 FLuc: 2%; RORg inh: 18%

How did COc1cc2nc(N3CCCN(C)CC3)nc(NC3CCN(C)CC3)c2cc1OC do in these assays?
TDP1 cell noCPT: 18µM*; TDP1 cell CPT: 13µM*

How did Cc1ccc(OCCSc2nc3ccccc3n2CC(=O)O)c(C(C)C)c1 do in these assays?
TDP1 cell noCPT: -14%; TDP1 cell CPT: 27%; Gal4-VP16 FLuc: -4%; RORg inh: 39%

Results for CCN(CC)S(=O)(=O)c1ccc(C(=O)NCCc2cc3c(OC)ccc(OC)c3[nH]c2=O)cc1 ?
TDP1 cell noCPT: 16µM*; TDP1 cell CPT: inconclusive; TDP1 inh: 6%; Gal4-VP16 FLuc: -10%; RORg inh: 4%

What do the screens show for `O=C(Nc1ccc(Br)cn1)c1ccc2nccnc2c1`?
TDP1 cell noCPT: 18µM*; TDP1 cell CPT: 13µM*

What do the screens show for `Cc1c(C)n(Cc2ccccc2)c2ncnc(N)c12`?
TDP1 cell noCPT: 23µM*; TDP1 cell CPT: 15µM*; TDP1 inh: 8%; Gal4-VP16 FLuc: -22%; RORg inh: inconclusive

How did CC(=O)c1ccc2noc(-c3cccc(F)c3)c2c1 do in these assays?
TDP1 cell noCPT: -21%; TDP1 cell CPT: 8%; Gal4-VP16 FLuc: -11%; RORg inh: 0%

What do the screens show for `COc1cc(-c2cc3nc(NCc4cccs4)ccn3n2)cc(OC)c1OC`?
TDP1 cell noCPT: 10µM*; TDP1 cell CPT: 10µM*

What do the screens show for `COc1cc(OC)c(OC)cc1/C=C/c1cc(C(=O)O)c2ccccc2n1`?
TDP1 cell noCPT: -1%; TDP1 cell CPT: 9%; TDP1 inh: 1%; Gal4-VP16 FLuc: 2%; RORg inh: -13%

What do the screens show for `COC(=O)c1cc(S(=O)(=O)n2nc(C)c(Br)c2C)c(Cl)cc1Cl`?
TDP1 cell noCPT: 15µM*; TDP1 cell CPT: 26µM*; TDP1 inh: 5%; Gal4-VP16 FLuc: 17%; RORg inh: 11%

Results for COc1cc(NS(=O)(=O)c2cccc([N+](=O)[O-])c2)c2ncccc2c1 ?
TDP1 inh: 22%; Gal4-VP16 FLuc: 2µM*; RORg inh: 1.1µM*

How did Cc1ccc(C)c(N2CCN(S(=O)(=O)c3csc(C(N)=O)c3)CC2)c1 do in these assays?
TDP1 cell noCPT: inconclusive; TDP1 cell CPT: 16µM*!; TDP1 inh: 2%; Gal4-VP16 FLuc: -14%; RORg inh: 1%

How did Nc1cc(S(=O)(=O)Nc2ccc(Cl)cc2)ccc1N1CCOCC1 do in these assays?
TDP1 cell noCPT: 5.2µM*; TDP1 cell CPT: 7.3µM*; TDP1 inh: -1%; Gal4-VP16 FLuc: 16µM*; RORg inh: 4%

How did OC(COC(c1ccccc1)c1ccccc1)CN1CCc2ccccc2C1 (stereo unspecified) do in these assays?
TDP1 cell noCPT: 21µM*; TDP1 cell CPT: inconclusive; TDP1 inh: 4%; Gal4-VP16 FLuc: 7%; RORg inh: inconclusive

Results for CC(=O)N1CCN(c2ccc(NC(=O)c3ccc(N4CCCC4)c([N+](=O)[O-])c3)cc2Cl)CC1 ?
TDP1 cell noCPT: inconclusive; TDP1 cell CPT: inconclusive; TDP1 inh: 3%; Gal4-VP16 FLuc: -1%; RORg inh: 20%

Results for Cc1ccc(CNC(=O)c2nnn(CC(=O)Nc3cc(C)ccc3C)c2N)cc1 ?
TDP1 cell noCPT: 1%; TDP1 cell CPT: 0%; TDP1 inh: 3%

What do the screens show for `Cc1nn(Cc2ccc(Cl)cc2)c(C)c1NC(=O)c1cc(-c2ccc3c(c2)OCO3)on1`?
TDP1 cell noCPT: 15µM*; TDP1 cell CPT: 23µM*; TDP1 inh: 1%; Gal4-VP16 FLuc: -14%; RORg inh: 15%

What do the screens show for `C=CCc1cccc(/C=N/NC(=O)CCC(=O)Nc2ccc(C)cc2)c1O`?
TDP1 cell noCPT: 10µM*; TDP1 cell CPT: 15µM*; TDP1 inh: 3%; Gal4-VP16 FLuc: inconclusive; RORg inh: 1.6µM*

Results for C/C(=N\NS(=O)(=O)c1ccc(Br)cc1)c1ccncc1 ?
TDP1 cell noCPT: inconclusive; TDP1 cell CPT: 12µM*; TDP1 inh: 8%; Gal4-VP16 FLuc: -4%; RORg inh: 11%
